APP transl inh – inhibitors of APP translation via 5'UTR reporter, primary screen, APP 5'UTR luciferase, SH-SY5Y cells; SH-SY5Y APP 5'UTR-luciferase reporter, luminescence; 190,000 compounds, 0.82% hits; inhibition, % at 2 µM;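 active means inhibition above a set limit, derived from the sample mean plus 3 SD, cut at about 45% in these data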
BaF3 tox – parental Ba/F3 cell viability inhibition, counter-screen for JAK2V617F inhibitor project, murine pro-B, CellTiter-Glo luminescence | CellTiter-Glo ATP luminescence | AID 1486, 2009 | 220,000 compounds, 1.1% hits | inhibition, % at 5.6 µM;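 active means inhibition above a per-campaign cutoff, the mean inhibition of all tested compounds plus 3 SD, cut at about 27% in these data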
Ba/F3 V617F tox – reduced viability of JAK2V617F-dependent Ba/F3 cells, primary screen, JAK2V617F inhibitor project, cell-based, Ba/F3 EpoR-JAK2V617F, luminescence; inhibition, % at 5.6 µM; ATP luminescence; AID 1446, 2008; 220,000 compounds, 1.1% hits;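 active means inhibition above the campaign mean plus 3 SD over all tested compounds, cut at about 24% in these data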;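 further: cytokine-independent growth of Ba/F3 cells driven by EpoR plus mutant JAK2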
aSyn UTR inh – MLPCN primary screen, SNCA 5' untranslated region. alpha-synuclein 5'UTR reporter, inhibitor activity. inhibition, % (tested at 7.5 µM). 300,000 compounds, 0.82% hits; in the data active means inhibition above about 60%;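 further: H4 neuroglioblastoma cells stably carrying SNCA 5'UTR luciferase fusion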
IEC-6 tox-1 – cytotoxicity in IEC-6 intestinal epithelial cells, primary screen, cytotoxicity control for KLF5 inhibitor project, cell-based, luminescence. IEC-6 cytotoxicity, luminescence viability. inhibition, % at 5 µM. 290,000 compounds, 0.78% hits
KLF5 inhibitor – KLF5 expression inhibitors, primary screen, DLD-1 cells, luminescence; DLD-1 KLF5 promoter-luciferase reporter; inhibition, % at 5 µM; 290,000 compounds, 0.23% hits; AID 1700, 2009;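 active means inhibition above a per-plate limit of that plate's mean compound inhibition plus 3 SD, cut at about 60% in these data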;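 further: higher means less KLF5 promoter-driven luciferase light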
KLF5 confirm – KLF5 expression inhibitors, confirmation, DLD-1 cells, luminescence. shares compounds with KLF5 inhibitor. DLD-1 KLF5 promoter firefly luciferase reporter. inhibition, % at 4 µM. 610 compounds, 79% hits;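 active means inhibition above a set limit taken from the earlier primary screen, cut at about 63% in these data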
IEC-6 tox-2 – cytotoxicity in rat IEC-6 cells, cytotoxicity control for KLF5 inhibitor project, cell-based, luminescence, triplicate. shares compounds with KLF5 inhibitor. IEC-6 rat intestinal cells, viability luminescence. inhibition, % at 4 µM. 610 compounds, 56% hits; in the data active means inhibition above about 23%;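 further: cells exposed to compounds for 48 hours before viability read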
IEC-6 cytotox cf – cytotoxic compounds in IEC-6 epithelial cells, confirmation, cytotoxicity control, cell-based, luminescence. IEC-6 rat intestinal epithelial viability. 1,900 compounds, 63% hits. inhibition, % at 5 µM. AID 1907, 2009. shares compounds with IEC-6 tox-1
Numbers stand for hits. Rows were chosen to be rich in hits. Some 2.1% of all compounds tested hit in one or more screens of this group. Unless noted, no stated cut-off is given here; in the data, active means inhibition above about 22%; inactive means the rest.

`CCC1=Nc2cc(C(=O)NCc3ccco3)ccc2Sc2ccc(C)cc21` gave APP transl inh 94, BaF3 tox 84, Ba/F3 V617F tox 86, aSyn UTR inh 104, IEC-6 tox-1 81, KLF5 inhibitor 75, KLF5 confirm 88, IEC-6 tox-2 67 and IEC-6 cytotox cf 65.
Cc1nc2ccccn2c1-c1csc(Nc2cccc(O)c2)n1 was read as APP transl inh 89, BaF3 tox 78, Ba/F3 V617F tox 80, aSyn UTR inh inactive, IEC-6 tox-1 inactive, KLF5 inhibitor 74, KLF5 confirm 68 and IEC-6 tox-2 inactive.
`Cc1cc(NCc2ccccn2)n2nc(C)c(-c3ccccc3)c2n1` gave BaF3 tox inactive, Ba/F3 V617F tox inactive, IEC-6 tox-1 81, KLF5 inhibitor 67, KLF5 confirm inactive, IEC-6 tox-2 inactive and IEC-6 cytotox cf inactive.
CN(C)c1ccc(/C=C(\C#N)C(=O)c2ccccc2)cc1 was read as BaF3 tox inactive, Ba/F3 V617F tox inactive, aSyn UTR inh inactive, IEC-6 tox-1 inactive and KLF5 inhibitor inactive.
Screening CCN(CC)CCn1nc2c3c(cccc3c1=O)-c1ccccc1-2 returned APP transl inh 68, BaF3 tox 100, Ba/F3 V617F tox 102, aSyn UTR inh inactive, IEC-6 tox-1 87, KLF5 inhibitor 72, KLF5 confirm inactive and IEC-6 tox-2 75.
COC(=O)N/N=C/c1cn(Cc2ccccc2F)c2ccccc12 was read as BaF3 tox inactive, Ba/F3 V617F tox inactive, aSyn UTR inh inactive, IEC-6 tox-1 inactive and KLF5 inhibitor inactive.
For CCCn1c(NCc2ccco2)nc2c1c(=O)n(C)c(=O)n2C the results were APP transl inh inactive, BaF3 tox inactive, Ba/F3 V617F tox inactive, aSyn UTR inh inactive, IEC-6 tox-1 inactive and KLF5 inhibitor inactive.
`COc1cc(-c2c(-c3cc(OC)c(OC)c(OC)c3)noc2C)ccc1F` gave aSyn UTR inh inactive, IEC-6 tox-1 98.1, KLF5 inhibitor 79.0, KLF5 confirm 88.5, IEC-6 tox-2 73.8 and IEC-6 cytotox cf 70.6.
Screening O=C(CN1C(=O)c2ccccc2S1(=O)=O)c1ccc2c(c1)OCCO2 returned BaF3 tox inactive, Ba/F3 V617F tox inactive, aSyn UTR inh 111.2, IEC-6 tox-1 inactive, KLF5 inhibitor 90.8, KLF5 confirm 96.9 and IEC-6 tox-2 inactive.
Cn1c(=N)n(CC(=O)c2ccc(Br)cc2)c2ccccc21 was read as aSyn UTR inh inactive.
`Cc1ccc2sc(N(CCCN(C)C)C(=O)CCS(=O)(=O)c3ccccc3)nc2c1C` gave aSyn UTR inh inactive, IEC-6 tox-1 24.5, KLF5 inhibitor inactive and IEC-6 cytotox cf inactive.
For COc1ccc(N2C(N)=NC(N)=NC2(C)C)cc1 the results were APP transl inh inactive, BaF3 tox 98.8, Ba/F3 V617F tox 98.0, aSyn UTR inh 81.4, IEC-6 tox-1 53.0, KLF5 inhibitor inactive and IEC-6 cytotox cf inactive.
Cc1ccc(C)c(CSc2nc3[nH]ncc3c(=O)[nH]2)c1 was read as APP transl inh 84.8, BaF3 tox 76.2, Ba/F3 V617F tox 83.3, aSyn UTR inh inactive, IEC-6 tox-1 63.2, KLF5 inhibitor 65.4, KLF5 confirm 67.9 and IEC-6 tox-2 53.2.
COC(=O)c1cc(C)nc2c1C(=O)C(=O)C=C2N1CCOCC1 was read as aSyn UTR inh inactive, IEC-6 tox-1 inactive and KLF5 inhibitor inactive.
For N[C@@H](Cc1ccccc1)c1nnc(SC/C=C/c2ccccc2)o1 the results were BaF3 tox inactive, Ba/F3 V617F tox inactive, aSyn UTR inh inactive, IEC-6 tox-1 inactive and KLF5 inhibitor inactive.
Screening O=C(c1ccc(Br)cc1)c1cc([N+](=O)[O-])ccc1N1CCCCC1 returned APP transl inh 95, BaF3 tox 79, Ba/F3 V617F tox 83, aSyn UTR inh 92, IEC-6 tox-1 87, KLF5 inhibitor 84, KLF5 confirm 82, IEC-6 tox-2 63 and IEC-6 cytotox cf 60.
`C/C(=N/NC(=O)CCc1c(C)n[nH]c1C)c1cccc([N+](=O)[O-])c1` gave BaF3 tox inactive, Ba/F3 V617F tox inactive, aSyn UTR inh inactive, IEC-6 tox-1 inactive and KLF5 inhibitor inactive.
For CCc1ccc(N(CC(=O)NCc2ccco2)C(=O)CCC(=O)Nc2nccs2)cc1 the results were aSyn UTR inh inactive, IEC-6 tox-1 inactive and KLF5 inhibitor inactive.
`COc1cc(C2C(C#N)=C(N)Oc3cc(O)ccc32)cc2c1OCO2` (stereo unspecified) gave APP transl inh inactive, BaF3 tox inactive, Ba/F3 V617F tox inactive, aSyn UTR inh inactive, IEC-6 tox-1 inactive and KLF5 inhibitor inactive.
For Cc1cccc2c(C(=O)N3CCN(c4ccccc4)CC3)cc(-c3ccncc3)nc12 the results were aSyn UTR inh 94, IEC-6 tox-1 71, KLF5 inhibitor 64, KLF5 confirm 71, IEC-6 tox-2 46 and IEC-6 cytotox cf 53.
Screening O=S(=O)(NC1CCSc2ccccc21)c1ccc(Cl)nc1 (stereo unspecified) returned aSyn UTR inh inactive, IEC-6 tox-1 inactive and KLF5 inhibitor inactive.
Screening CCCN1C=CC(=C2C(=O)c3ccccc3C2=O)C=C1 returned APP transl inh 81, BaF3 tox inactive, Ba/F3 V617F tox inactive, aSyn UTR inh 132, IEC-6 tox-1 inactive, KLF5 inhibitor 107, KLF5 confirm 106 and IEC-6 tox-2 24.
For COC1=C(Nc2ccc(O)cc2)C(=O)c2ccccc2C1=O the results were APP transl inh inactive, BaF3 tox inactive, Ba/F3 V617F tox inactive, aSyn UTR inh inactive, IEC-6 tox-1 inactive and KLF5 inhibitor inactive.
`Cc1nnn(-c2nonc2N)c1C(=O)N/N=C/c1cccc2ccccc12` gave APP transl inh inactive, BaF3 tox inactive, Ba/F3 V617F tox inactive, aSyn UTR inh inactive, IEC-6 tox-1 inactive and KLF5 inhibitor inactive.
`CC(C)NC(=O)COc1coc(CN2CCN(C(=O)c3ccco3)CC2)cc1=O` gave aSyn UTR inh inactive.

High-throughput results: PubChem BioAssay, several laboratories
